Laboratory results reported in PubChem BioAssay (NCI).
Compounds without any hit were thinned out: in the full panel of roughly 83,000, 20% have a hit.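 Activity criterion: percent growth below 10, measured after cells in 96-well plates were exposed to a single compound concentration for 48 hours.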 A number with no mark means an inactive call. Calls of active or inactive are those of the source.

The molecules below were run on OVCAR-3 ovarian (assay: NCI-60 one-dose screen, 48 h (100 = growth as untreated, 0 = no growth, -100 = all killed)). Conditions: 10 µM unless noted.
Protocol: Growth inhibition of the OVCAR-3 human tumor cell line is measured as a screen for anti-cancer activity. Cells are grown in 96 well plates and exposed to the test compound for 48 hours. Compounds are tested at a single concentration, which is 10^-5 M for most compounds. The reported endpoint is percent growth (GI% or GIPRCNT), where numbers from 0 - 100% represent growth inhibition, and numbers from -100% - 0 represent cell death. For example, a value of 40 represents 60% growth inhibition. A value of 0 means no net growth occurred over the course of the experiment. A value of -40 indicates 40% of cells at the beginning of the experiment died by the end of the experiment. A value of -100 means all cells are dead at the end of the experiment.
NCI-60 Human Tumor Cell Lines Screen was performed using the standard one-dose NCI protocol, which is described in more detail at https://dtp.cancer.gov/discovery_development/nci-60/default.htm.
Compounds with GIPRCNT values below 10 were considered active. Activity score was based on GIPRCNT using the following formula: […]
Score is 0 for GIPRCNT values of 100 or above, 50 for GIPRCNT values of 0, and 100 for GIPRCNT values of -100.

| SMILES | growth |
| --- | --- |
| NNC(=O)/C(=C\c1ccc([N+](=O)[O-])cc1)CC(=O)c1ccc(Cl)c(Cl)c1 | 97.2% |
| CCCCCCCCCCCCC1CCC/C=C\CCC(=O)O1 (stereo not given) | 102% |
| CC(C)(C)CC(C)(C)Nc1c(-c2ccc3c(c2)OCO3)nc2cnccn12 | 92.5% |
| O=C1Nc2ccccc2/C1=N/c1nc(-c2ccc(Cl)cc2)cs1 | 64.9% |
| COc1cc2nc(-c3ccc(C(F)(F)F)cc3)cc(OCCN3CCCC3)c2cc1OC | 97.3% |
| COc1cc2nnn3c4ncccc4c(N=O)c3c2cc1OC | 120% |
| Cc1c([N+](=O)[O-])cc(C(C)(C)C)cc1[N+](=O)[O-] | 101% |
| O=C1Nc2c(ccc(Cl)c2Cl)/C1=C/c1ccc(F)cc1 | 83.5% |
| COc1cc(OC)cc(C2C3=C(COC3=O)Nc3cc(OC)ccc32)c1 (stereo not given) | -50% (active) |
| Nc1cc(N)c2cccnc2c1O | 89% |
| O=C(O)c1cn(C2CC2)c2cc(N3CCN(C(=O)C[n+]4cccc5ccccc54)CC3)c(F)cc2c1=O | 51.1% |
| CS(=O)(=O)OCCN(CCOS(C)(=O)=O)c1ccc(/C=N/Nc2ccc([N+](=O)[O-])cc2[N+](=O)[O-])cc1 | 107% |
| C=C1C(=O)O[C@H]2[C@H]1CC/C(COC(=O)CCCc1c[nH]c3ccccc13)=C\CC[C@@]1(C)O[C@@H]21 | 28.3% |
| COc1c(Cl)cc(Cl)c2ccc(C=C3C(=O)NC(=S)NC3=O)nc12 | 103% |
| O=C(CN1CCOCC1)Nc1ccc2ncnc(Nc3ccc(Oc4cccc(F)c4)c(Cl)c3)c2c1 | 55.6% |
| Cc1ccc(O)c(C(=O)O)c1 | 107% |
| CCCCCCCCCCCCCCCCCCOc1ccccc1N | 44.9% |
| CCCNC(=O)Oc1ccc(/C(=C(\C)c2ccccc2)c2ccc(OCCN3CCCCC3)cc2)cc1 | 75.6% |
| CC1(C)CC[C@]2(C(=O)NCC#CCN3CCOCC3)CC[C@]3(C)C(=CC[C@@H]4[C@@]5(C)Cc6c([nH]c7ccccc67)C(C)(C)[C@@H]5CC[C@]43C)[C@@H]2C1 | 95.1% |
| O=c1[nH]c2c(s1)CCCC2CN1CCCCC1 (stereo not given) | 111% |

| SMILES | growth |
| --- | --- |
| C=Cc1cc[n+](CCCCCCCCCCCC)cc1 | 110% |
| S=c1[nH]cccc1-c1nnc2n1Nc1nc3ccccc3cc1CS2 | 105% |
| c1ccc(Cn2nc3c(c2-c2ccccc2)-c2oncc2CC3)cc1 | 106% |
| O=S(=O)(NCCCNc1nccc(-c2c(-c3ccc(F)c(O)c3)nc3sccn23)n1)c1ccc(F)cc1 | 20.8% |
| COc1cc(/C=N/NC(=O)c2ccccc2Nc2cccc(C(F)(F)F)c2)ccc1O | 80.6% |
| COc1cc(/C=C2\C(=O)N(Cc3ccc(Cl)cc3)c3ccccc32)cc(OC)c1OC | -49.6% (active) |
| CCCCCCNC(=O)Oc1ccc(/C(=C(/CC)Cc2ccccc2)c2ccc(OCCN(CC)CC)cc2)cc1 | 72.4% |
| COc1ccc2c(c1)c(CC(=O)NCCOCCOCC(=O)Nc1ccc(OC)c(C(N)=O)c1O)c(C)n2C(=O)c1ccc(Cl)cc1 | 103% |
| COc1ccc2c(c1)OC13Oc4cc(OC)ccc4C=C1CCCC3=C2 | 5.62% (active) |
| c1ccc2c(-c3c4ccsc4cc4[nH]c5ccccc5c34)c[nH]c2c1 | 13.8% |
| CCn1cc(C2NC(=O)c3ccccc3N2)c2cccc(C)c21 (stereo not given) | -44.9% (active) |
| O=C(Nc1ccc(Cl)cc1)Nc1ccc(Cl)c(Cl)c1 | -31% (active) |
| OC1(c2ccc(Cl)c(C(F)(F)F)c2)CCN(CCCC(c2ccc(F)cc2)c2ccc(F)cc2)CC1 | -99.9% (active) |
| CCOC(=O)c1ccc(Nc2ccnc(SCC(=O)c3ccc(C#N)cc3)n2)cc1 | 79.1% |
| COc1cc(C(=O)/C=C/c2c(C)n([O-])c3ccc(Cl)cc3[n+]2=O)cc(OC)c1OC | 23.2% |
| CCN1C(=O)/C(=c2\sc3n(c2=O)NC2C(N=3)N(CC)C(=O)N2CC)c2ccccc21 (stereo not given) | -12.7% (active) |
| c1ccc(CCSc2ncnc3nc[nH]c23)cc1 | 116% |
| CC(=O)N1c2ccccc2NC2=C(C(=O)N(C)C2(C)C)C1C (stereo not given) | 18.1% |
| C=C(C)[C@@H]1CC[C@]2(CO)CC[C@]3(C)[C@H](CC[C@@H]4[C@@]5(C)CCCNC(C)(C)[C@@H]5CC[C@]43C)[C@@H]12 | 44.4% |
| COc1ccccc1OCC(=O)N1CCCCCC1 | 116% |
